# Bioassay records (PubChem BioAssay)
# Anthrax LF inh2: blocks Bacillus anthracis lethal factor protease | 0.12% of 360,000 active | P15917 | multiplex microsphere protease cleavage assay, LF | inhibition, % at 10 µM; note: plate controls were buffer without enzyme for full effect and enzyme alone for no effect
# Target sequence (P15917 whole entry, looked up): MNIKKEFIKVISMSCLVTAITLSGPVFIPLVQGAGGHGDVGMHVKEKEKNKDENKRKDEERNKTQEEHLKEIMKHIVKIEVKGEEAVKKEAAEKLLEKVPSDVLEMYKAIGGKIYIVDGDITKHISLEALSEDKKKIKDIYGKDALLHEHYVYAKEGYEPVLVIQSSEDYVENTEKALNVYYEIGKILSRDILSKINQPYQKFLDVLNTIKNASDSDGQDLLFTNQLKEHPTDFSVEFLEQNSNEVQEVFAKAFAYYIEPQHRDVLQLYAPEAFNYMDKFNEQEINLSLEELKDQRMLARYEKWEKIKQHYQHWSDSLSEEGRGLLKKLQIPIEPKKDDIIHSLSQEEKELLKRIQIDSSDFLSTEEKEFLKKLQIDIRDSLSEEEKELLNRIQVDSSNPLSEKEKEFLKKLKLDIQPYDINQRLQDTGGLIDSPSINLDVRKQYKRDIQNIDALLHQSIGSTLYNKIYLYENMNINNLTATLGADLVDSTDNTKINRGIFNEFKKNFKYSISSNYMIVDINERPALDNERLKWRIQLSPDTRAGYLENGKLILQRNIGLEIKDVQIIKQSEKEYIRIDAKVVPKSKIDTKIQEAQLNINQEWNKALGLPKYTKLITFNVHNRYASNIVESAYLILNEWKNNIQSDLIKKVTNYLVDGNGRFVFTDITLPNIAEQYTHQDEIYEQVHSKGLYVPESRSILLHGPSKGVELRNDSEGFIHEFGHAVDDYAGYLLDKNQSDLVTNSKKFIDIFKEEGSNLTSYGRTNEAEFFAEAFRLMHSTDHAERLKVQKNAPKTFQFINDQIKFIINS
# BoNT A protease: inhibitors of Botulinum neurotoxin A light chain protease. multiplex microsphere protease substrate cleavage, flow cytometry. inhibition, % at 10 µM. 0.17% of 360,000 active. AID 588499; note: plate controls were buffer without enzyme for full effect and enzyme alone for no effect
# MazEF act: MazEF (E. coli) toxin RNase activation; P0AE70; FAM/BHQ RNA-DNA oligo cleavage fluorescence, 5 h; activation, % at 20 µM; 0.32% of 350,000 active; AID 504720; in the data active = activation above about 50%
# BoNT-F LC inh: BoNT F light chain protease inhibition. inhibition, % at 10 µM. AID 588497. Multiplex microsphere protease cleavage assay, flow cytometry. 0.22% of 360,000 active; in the data active = inhibition above about 35%, passing the limit was not always enough; inconclusive = no clear call, values can overlap the other calls; note: plate controls were buffer without enzyme for full effect and enzyme alone for no effect
# Autofluor counter: counter-screen for toxin protease inhibitors: compound fluorescence | AID 624483 | compound autofluorescence counterscreen, microsphere flow cytometry; hits give high values | 3.1% of 360,000 active | fluorescence intensity (test concentration not listed); in the data active = fluorescence intensity above about 16000; inconclusive = no clear call, values can overlap the other calls
# * marks the source's active call; other numbers are inactive results; u = inconclusive; x = no result shown. Shown are actives, neighbours in structure and some others; about 3.7% of the full set was active somewhere. Cut-off read from the data, not from the text of the source, unless noted: active = inhibition above about 30%; inconclusive = no clear call, values can overlap the other calls; inactive = below that.
SMILES,Anthrax LF inh2,BoNT A protease,MazEF act,BoNT-F LC inh,Autofluor counter
Nc1ccc(C#Cc2ccccc2)cc1,1.3,u,-2.6,1.2,20219*
COc1ccccc1N1CCN(S(=O)(=O)c2cccs2)CC1,-0.8,0.0,5.6,-0.6,7754
CCn1c(Cc2ccccc2)nnc1SCC(=O)Nc1nc(C)c(C)s1,-0.3,2.0,-7.6,5.5,21539*
Cc1ccc(NC(=O)c2cc(S(=O)(=O)N3CCOCC3)ccc2Cl)cc1S(=O)(=O)N1CCOCC1,-2.4,-1.0,0.4,-11.7,4185
COc1cc(N2CCCC2)c(OC)cc1/C=C(/C#N)c1ccc(F)cc1,-5.9,1.1,-113.2,34.9*,7730
Cc1c(Cl)cccc1N1C(=O)C2ON(c3ccccc3)C(c3cccnc3)C2C1=O (stereo unspecified),1.9,-0.2,0.2,-2.2,21730*
O=C(Nc1ccc2c(c1)OCO2)c1cccc(S(=O)(=O)N2CCOCC2)c1,-0.4,-0.5,5.7,1.0,4369
Cc1noc(C)c1C(=O)N1CCC2(CC1)OCCO2,-1.1,-2.3,2.7,-2.2,20724*
O=[N+]([O-])c1ccc(Cl)c(-c2ccc(/C=N/c3c(-c4ccco4)nc4ccccn34)o2)c1,-2.7,2.1,95.4*,-10.0,3858
COCCSc1ccccc1C(=O)N1CCCC1,4.1,-0.2,0.6,-1.8,5921
CC(C(=O)Nc1ccc(Br)cc1C(=O)c1ccccc1)N1CCCCC1 (stereo unspecified),-4.8,5.7,-5.8,8.3,19761*
CCCCn1c(SCC(N)=O)nc2c(sc3ccccc32)c1=O,1.0,0.4,-3.0,-6.8,4154
CCOc1cccc(C2C(C(=O)c3ccco3)=C(O)C(=O)N2c2nnc(C)s2)c1 (stereo unspecified),-0.9,-0.2,-31.1,4.7,3898
CC(C)(C)NC(=O)c1ccnc(C(C)(C)C)c1,-19.0,17.9,4.9,20.2,17617*
CC(=O)Nc1ccccc1C,-3.6,-0.3,7.7,0.4,5738
Cc1noc(C)c1NC(=O)N(C)C[C@H]1Oc2ccc(NC(=O)Cc3ccccc3)cc2C(=O)N([C@H](C)CO)C[C@@H]1C,-3.1,-0.1,0.7,1.9,2957
NC(=O)CN1CCN(c2nc(-c3ccc(F)cc3)cs2)CC1,-0.7,-0.5,-1.1,-1.7,4771
CCCn1c(CN(C)Cc2ccccc2)nc2c1c(=O)n(C)c(=O)n2C,-1.2,-0.7,-0.8,-21.4,4573
CCc1nnc(NC(=O)c2ccc(COc3ccccc3)o2)s1,-3.7,-3.0,3.5,-3.3,17254*
COc1ccccc1N1CCN(c2cc(N3CCCC3)nc(C)n2)CC1,-5.9,-0.4,6.1,-5.2,6690
CC(=O)c1cccc(NC(=O)CSc2nc(N3CCCCC3)nc(N3CCCCC3)n2)c1,-3.7,0.1,-4.2,-3.5,3999
CC(=O)Nc1cccc(-c2csc(C(O)c3ccc(F)c(F)c3)n2)c1 (stereo unspecified),-3.7,0.0,x,-4.4,3954
O=C(NCc1cccc(F)c1)c1cccc2c1C(=O)c1ccc(N3CCCC3)cc1S2(=O)=O,11.5,10.2,-482.6,17.1,4444
COC(=O)c1ccc(C(=O)OC)c(NC(=S)N2CCCC(CO)C2)c1 (stereo unspecified),-1.3,0.2,-3.7,-0.7,4215
Cc1cn([C@H]2C[C@H](O)[C@@H](/C=C/C(=O)NCCC(c3ccccc3)c3ccccc3)O2)c(=O)[nH]c1=O,5.4,-1.0,x,-2.2,4461
SMILES,Anthrax LF inh2,BoNT A protease,MazEF act,BoNT-F LC inh,Autofluor counter
O=C(N/N=C/c1c(O)ccc2ccccc12)c1cccc(C(F)(F)F)c1,1.2,13.7,75.3*,0.4,2696
Cc1ccc(S(=O)(=O)N(C)CC(=O)Oc2ccc(-c3nnco3)cc2)cc1,-1.7,1.8,2.2,1.8,5449
Cc1ccc(OCC2Cn3c(nc4c3c(=O)[nH]c(=O)n4C)O2)cc1 (stereo unspecified),-1.8,1.5,-0.2,2.8,20012*
Fc1ccc(CSc2nnc(-c3cnccn3)n2Cc2ccco2)cc1,1.3,-2.6,2.1,-3.6,24676*
O=C(Cc1ccccc1)N1CCCC(c2nc(-c3cccs3)no2)C1 (stereo unspecified),-1.3,-3.7,-6.4,-6.7,23522*
CCc1ccccc1-n1ncc(C(=O)Nc2ccccc2OC)c1C,10.1,1.7,1.9,u,3930
CCCc1ccc(OCc2ccc(C(=O)OC)o2)c(OC)c1,-1.6,1.0,-2.5,0.9,23181*
